# Test results from PubChem BioAssay (Tox21).
# Where “and” joins values, the source holds several entries; their conditions need not be identical. Equal values may be shown once. Inconclusive results are not listed. Entries that show only a call come without a potency. Calls of active or inactive are those of the source. Calls come from the whole dose curve; as a rule, active = well fitted cell-killing curve with a large enough effect in the repeat runs; inconclusive = weak or mixed curves, or effect the other way; inactive = flat fitted curve, though single readings scatter.
# Test: cAMP Responsive Elements (CRE) small molecule antagonists, cell-based qHTS assay: qHTS cell viability counter screen (AID 2060913); note: nearly all actives have a fitted effect of over 40% in size; note: potency is the fitted concentration of half-maximal effect
# Details: CRE-bla HEK293T viability, CellTiter-Glo luminescence, 5 h; series mostly up to 92.4 µM
# Procedure, shortened: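 Viability of NKH477-stimulated (0.25 uM final) CRE-bla HEK293T cells is measured by CellTiter-Glo luminescence following 3 hrs compound exposure at 37 C.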
row,SMILES,Potency
1,O=C(CCl)CCl,inactive
2,CC[N+](=O)[O-],inactive
3,c1ccc(Nc2ccc(Nc3ccccc3)cc2)cc1,inactive
4,ClCCCN1CCN(c2cccc(Cl)c2)CC1,inactive
5,CCC[CH2][Sn]([Cl])([CH2]CCC)[CH2]CCC,3.86 µM (active) and 7.7 µM (active)
6,C[As+](C)(C)CC(=O)[O-],inactive
7,COCC(=O)N(c1c(C)cccc1C)N1CCOC1=O,inactive
8,CON(C)C(=O)Nc1ccc(Cl)cc1,inactive
9,CCc1cnc(C2=NC(C)(C(C)C)C(=O)N2)c(C(=O)O)c1 (stereo not drawn),inactive
10,O=S(=O)(Oc1ccc(Cl)cc1)c1ccc(Cl)cc1,inactive
11,Cc1cc(C(C)(C)c2ccc(O)c(C)c2)ccc1O,inactive
12,C[C@]12CC[C@H]3[C@@H](CCC4=CC(=O)CC[C@@H]43)[C@@H]1CC[C@@H]2OC(=O)CCc1ccco1,inactive
13,CNNC,inactive
14,CC(C)N(Cc1ccccc1)C(=O)C(C)(C)C,inactive
15,OCCSCSCCO,inactive
16,ClCC(Br)CBr (stereo not drawn),inactive
17,Nc1cccnc1,inactive
18,CCOc1cc(OP(=S)(OC)OC)nc(CC)n1,inactive
19,CC(C)C#N,inactive
20,COC(=O)C(C)N(C(=O)Cc1ccccc1)c1c(C)cccc1C (stereo not drawn),inactive

row,SMILES,Potency
1,CC(C)[N+](C)(CCC(C(N)=O)(c1ccccc1)c1ccccc1)C(C)C,inactive
2,C=CCN1C[C@H](C)N([C@H](c2ccc(C(=O)N(CC)CC)cc2)c2cccc(OC)c2)C[C@H]1C,inactive
3,NC(=O)O,inactive
4,Clc1ccc(-c2ccccc2)cc1,inactive
5,NC(=O)CCl,inactive
6,Cc1cc(Cl)ccc1OC(C)C(=O)O (stereo not drawn),inactive
7,OC(c1ccc(F)cc1)(c1cncnc1)c1ccccc1Cl (stereo not drawn),inactive
8,CCOC(=O)NC(O)C(Cl)(Cl)Cl (stereo not drawn),inactive
9,O=C1NC(=O)C(=O)C(=O)N1,inactive
10,c1ccc2c(c1)-c1cccc3cccc-2c13,inactive
11,NC(=O)CN1CCCC1=O,inactive
12,OC(c1ccc(Cl)cc1)(c1ccc(Cl)cc1)c1cccnc1,inactive
13,CC(O)CN(CC(C)O)CC(C)O (stereo not drawn),inactive
14,Oc1ccc(-c2ccccc2)cc1,inactive
15,C[C@@H]1CN(C2CCC(C#N)(c3ccc(F)cc3)CC2)CC[C@]1(C(=O)O)c1ccccc1 (stereo partly drawn),inactive
16,Oc1ccc(Cl)cc1,inactive
17,BrC(Br)Br,inactive
18,CC1=C(C(=O)Nc2ccccc2)SCCO1,inactive
19,Nc1cc2c3c(c1)C(c1ccccc1)=N[C@@H](NC(=O)c1cccnc1)C(=O)N3CC2,inactive
20,O=Cc1ccco1,inactive

# Test: cAMP Responsive Elements (CRE) small molecule agonists, cell-based qHTS assay: qHTS cell viability counter screen (AID 2060914); note: nearly all actives have a fitted effect of over 50% in size
# Details: CRE-bla HEK293T viability, CellTiter-Glo luminescence, 5 h; series mostly up to 92.4 µM
# Procedure, shortened: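 In the same wells as the reporter read, viability of CRE-bla HEK 293T cells was quantified by CellTiter-Glo luminescence after a 3 h compound exposure.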
row,SMILES,Potency
1,CC[N+](=O)[O-],inactive
2,C[As+](C)(C)CC(=O)[O-],inactive
3,CC(C)N(Cc1ccccc1)C(=O)C(C)(C)C,inactive
4,OCCSCSCCO,inactive
5,CCOc1cc(OP(=S)(OC)OC)nc(CC)n1,inactive
6,CC(C)C#N,inactive
7,Clc1ccc(-c2ccccc2)cc1,inactive
8,BrC(Br)Br,inactive
